The list is not random: actives were taken first. Their share in the collection is about 12%.
Calpain2 inh – calpain II (pig) inhibition. AID 1236. purified calpain II, fluorogenic peptide substrate, 30 min. 220,000 compounds, 0.37% hits. inhibition, % at 16 µM;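 active = inhibition above about 50%, limit read from the data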
WT yeast gro inh – growth inhibition of WT yeast, mitochondrial fusion screen. mitochondrial fusion phenotypic screen, WT strain. inhibition, % at 10 µM. 190,000 compounds, 2.1% hits. AID 1362; in the data active = inhibition above about 58%; tested in S. cerevisiae
Cl transport mod – KCC2 (human) Cl- transport modulation. Q9H2X9. KCC2 cells, thallium flux FluoZin-2 fluorescence. B-score of Tl+ flux slope (higher = more flux/activation; lower = inhibition) at 10 µM. 190,000 compounds, 2.2% hits;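 active = thallium flux slope and its plate-corrected score both differing from the plate sample mean at a set confidence after two filtering rounds, in either direction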;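 note: slope of fluorescence scaled to starting intensity during 10 to 20 s after thallium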
Lmaj promast – Leishmania major promastigote growth inhibition | Leishmania major promastigotes, resazurin fluorescence viability | inhibition, % at 10 µM | 200,000 compounds, 9% hits | AID 1063; in the data active = inhibition above about 50%;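 note: promastigotes grown with compound for 44 hours at 28 °C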
ROMK mod – modulates human ROMK potassium channel activity. P48048. Tet-inducible ROMK, thallium flux fluorescence; actives lie on both sides. B-score at 10 µM. 130,000 compounds, 2% hits. AID 1918;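 active = signal ratio slope over the read window, or its plate-corrected B-score, at least 3 SD from the plate mean, either direction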;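 note: B-score of the F/F0 ratio slope over 7 to 12 s after thallium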
Target sequence (P48048 whole entry, looked up): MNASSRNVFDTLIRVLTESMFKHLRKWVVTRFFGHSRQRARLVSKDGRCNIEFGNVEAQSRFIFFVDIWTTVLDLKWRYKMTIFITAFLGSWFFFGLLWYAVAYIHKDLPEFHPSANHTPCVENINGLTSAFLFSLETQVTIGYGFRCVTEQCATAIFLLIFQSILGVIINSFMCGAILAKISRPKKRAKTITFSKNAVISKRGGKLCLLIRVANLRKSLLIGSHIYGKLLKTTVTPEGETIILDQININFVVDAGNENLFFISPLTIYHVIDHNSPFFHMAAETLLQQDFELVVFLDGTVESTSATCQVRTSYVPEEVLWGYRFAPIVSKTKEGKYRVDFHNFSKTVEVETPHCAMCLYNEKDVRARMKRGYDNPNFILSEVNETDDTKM
The depositor's hits bear a star; i = inactive; . = no result given.

SMILES	Calpain2 inh	WT yeast gro inh	Cl transport mod	Lmaj promast	ROMK mod
O=[N+]([O-])c1cccc(-c2ccc(/C=N/NC(=S)Nc3ccccc3)o2)c1	-0.7	33.1	0.497	59.4*	1.19
O=[N+]([O-])c1cc(C(F)(F)F)ccc1NCCc1c[nH]c2ccccc12	50.1*	61.9*	-0.0546	4.0	.
CC1(c2ccccc2)CC(C)(C)N2C(=O)/C(=C3\SC(=S)NC3=O)c3cccc1c32 (stereo not given)	32.1	61.1*	20.2*	8.9	.
O=C(c1cc(C(=O)NCCc2ccccc2)c(=O)n(CCc2ccccc2)c1)c1cc(Cl)ccc1O	-47.8	6.4	-0.194	98.1*	.
CCOC(=O)c1ccc(CC(=O)c2ccc(O)c(O)c2O)o1	57.9*	-7.8	1.74	-9.8	-0.482
Brc1ccccc1OCCCCn1cnc2ccccc21	20.1	47.5	-0.265	19.2	-1.48
O=c1c(Cl)c(N2CCCCC2)cnn1-c1nc2ccccc2[nH]1	36.3	55.9	-0.289	59.8*	.
COc1ccc(C(F)(F)F)cc1N/C=C/c1nnnn1-c1ccc(C)cc1	-5.7	.	0.242	.	.
Cc1noc(C)c1-c1nc(CS(=O)(=O)c2ccccc2)no1	6.2	.	.	.	.
Cc1cc(Br)ccc1S(=O)(=O)n1ccnc1C	-0.2	-2.4	-1.03	84.1*	-0.182
O=C(CSc1nc2ccccc2o1)c1cc2ccccc2oc1=O	-40.1	29.5	-0.0721	-0.7	.
S=c1[nH]nc(C2COc3ccccc3O2)o1 (stereo not given)	-32.1	6.6	-6.9*	-4.6	.
Cc1ccc(NCC(=O)N/N=C/c2cc3ccccc3nc2Cl)cc1	-28.2	67.9*	.	83.7*	0.771
COc1ccc(CN(CC2CCC(C(=O)O)CC2)C(=S)Nc2cc(Cl)ccc2OC)cc1 (stereo not given)	21.0	-10.0	-2.5	-1.2	-0.387
Cc1cc(Cl)c(OCCCN2CCCCC2)c(Br)c1	-3.4	7.7	-0.035	97.4*	-2.75
Cc1ccccc1Nc1nc(N)nc(COC(=O)c2cccn2C)n1	-12.4	-1.4	-0.0204	5.8	.
O=C(N/N=C1\C2CN3CCN(C2)CC1(c1ccccc1)C3)c1ccc(F)cc1	-12.9	-12.2	-0.281	-4.1	0.365
CC1=C(C(=O)OCC2CCCO2)C(c2ccsc2)C2=C(CCCC2=O)N1 (stereo not given)	-99.3	-5.3	1.28	-4.2	0.403
COc1cccc(C(=O)O/N=C(\N)Cc2ccc(Cl)cc2)c1	28.1	68.2*	-0.829	5.3	-2.22
CC(OC(=O)c1ccncc1)C(=O)NC1CCCC1 (stereo not given)	-30.0	2.1	0.885	-3.6	0.0994
O=C(c1ccccc1)c1ccccc1NC(=O)C1CCCN1Cc1ccccc1 (stereo not given)	26.2	.	-1	.	.
Cn1cc(CN2CCC[C@H]2CO)c(-c2cccc(Cl)c2)n1	1.0	-3.4	1.06	-7.8	-0.324
O=C(NCc1ccco1)c1ccc([N+](=O)[O-])o1	-41.9	-17.1	-0.83	62.5*	0.147
Fc1ccc(OCCCCN2CCOCC2)cc1	24.8	-13.9	-1.02	85.1*	0.484
CCOC(=O)C1CCCN(/C=C2\SC(=S)N(CC)C2=O)C1 (stereo not given)	-14.0	.	-0.59	.	0.348
SMILES	Calpain2 inh	WT yeast gro inh	Cl transport mod	Lmaj promast	ROMK mod
CCCCC(C(=O)O)C(C)CC(=O)NNC(=O)c1ccco1 (stereo not given)	-26.1	-1.9	0.0805	-4.5	.
CCOc1ccc(OCCOCCN2CCc3ccccc3C2)cc1	15.7	-3.7	-0.129	91.0*	.
CCOC(=O)C1(C)NC(c2ccc(OC)cc2OC)C2C(=O)N(c3cccc(OC)c3)C(=O)C21 (stereo not given)	-18.9	-8.9	.	-6.3	.
Cc1ccc2c(CN3CCN(C(=O)c4ccco4)CC3)cc(=O)oc2c1C	2.1	-2.8	-0.299	5.7	1.1
COC(=O)c1ccc(Cl)c(NS(=O)(=O)c2ccc3c(c2)OCCO3)c1	-20.1	22.1	-2.39	79.6*	.
CC(C)(C)C(=O)OCCNc1nc(-c2ccccc2)nc2ccccc12	13.1	46.4	-0.676	53.7*	.
Nc1nc(SCC(=O)C23CC4CC(CC(C4)C2)C3)n[nH]1	-6.4	10.6	-0.277	0.4	-0.194
O=C(CN1C(=O)NC2(CCCCCCC2)C1=O)NCc1cccs1	4.4	-1.4	0	-2.3	.
CS(=O)(=O)c1nc(-c2ccc(Br)cc2)cc(-c2ccccc2)c1C#N	-83.3	-33.9	0.642	83.9*	.
CCOC(=O)C1=C(C)N=C2c3ccccc3C(=O)C2C1c1ccccc1 (stereo not given)	-13.4	-0.3	0.486	-3.0	0.633
Cc1ccc(N(C(=O)CCC(=O)Nc2cc(C)on2)C(C(=O)NC2CCCC2)c2cccs2)cc1 (stereo not given)	-18.3	18.6	-0.0668	54.0*	-0.778
CCNC(=O)C(C)Sc1ccc(Cl)cc1 (stereo not given)	-40.3	-3.5	1.36	-8.6	0.667
COc1ccc(/C=C2\SC(=NCc3ccccc3)N(Cc3ccccc3)C2=O)cc1OC	-31.3	-6.5	-0.255	1.7	.
CSc1nc(Oc2ccc3ccccc3c2)c2ccccc2n1	-3.6	48.9	0.336	47.3	.
CN(C)c1ccc(/C=C/C(O)=C2/C(=O)N(C)C3(C)CC2c2ccccc2O3)cc1 (stereo not given)	-11.9	10.8	-0.659	66.2*	.
C(=C\c1nc(N2CCCCCC2)c2ccccc2n1)/c1ccccc1	5.9	72.5	-0.146	85.7*	.
COc1ccc(N(C=O)C(=S)SC)cc1	-6.3	.	2.37	.	-0.0337
Cc1cc2c(C)ccc(C)c2nc1SCC(=O)c1cccs1	51.0*	3.8	.	-5.9	.
O=C(NNC(=O)C1CCN(Cc2cccc(F)c2)CC1)c1cccc(Cl)c1	-0.9	2.8	.	64.0*	.
Cc1nn(C)cc1C(C(=O)NC1CCCCC1)N(C(=O)Cc1cccs1)c1ccc(C(C)C)cc1 (stereo not given)	14.7	-2.0	.	13.4	.
COc1cccc(-c2cc(C(=O)Nc3cc(C)on3)no2)c1	-18.5	17.8	0.549	2.0	.
Clc1ccc(C2=Nn3c(nnc3-c3n[nH]c4c3CCC4)SC2)cc1	7.0	29.3	1.55	58.1*	.
CSc1cccc(CN2CCN(Cc3ccc(F)c(F)c3)C(CCO)C2)c1 (stereo not given)	6.6	0.1	0.966	78.8*	.
Cc1ccc2nc(-c3ccc(NC(=O)CN4C(=O)c5ccccc5C4=O)cc3)sc2c1	-98.5	11.5	0.474	-8.2	0.286
CN(C(=O)CSc1nc2ccc([N+](=O)[O-])cc2s1)C1CCS(=O)(=O)C1 (stereo not given)	-15.3	.	1.15	.	.
CCOc1cc(CNC(CC)CO)ccc1OCC(=O)Nc1cccc(C(F)(F)F)c1 (stereo not given)	12.6	0.8	0.978	82.0*	-1.63
Cc1ccc(C(=O)NCC(=O)NCC(=O)OCC(=O)c2ccc(Br)cc2)cc1	1.4	0.8	1.47	35.1	0.7
CCc1ccc(N2C(=O)Nc3ccccc3C2(O)C(=O)N2CCN(c3ccccn3)CC2)cc1 (stereo not given)	-2.0	13.1	1.37	68.6*	0.511
CC(C)Oc1ccc(/C=N/NC(=O)C2CCCN2S(=O)(=O)c2ccc(Cl)cc2)cc1 (stereo not given)	17.6	31.9	0.0538	59.8*	-0.774
Cc1cccc(Oc2ncnc3onc(C)c23)c1C	28.5	-16.4	0.411	-7.0	.
